{
  "source": "the supplement of paper PMC10849652",
  "note": "About 7,900 targets were measured; listed, in parts, are those with a hit and a random draw of the rest. About 0.6% of all pairs of compound and target were hits. A number with no mark means an inactive call.",
  "data": [
    {"compound": "CC[C@H](C)N1C=C(C2=C(C=C(C=C21)C3=CN=C(C=C3)N4CCNCC4)C(=O)NCC5=C(C=C(NC5=O)C)C)C", "test": "log2 fold change, soluble protein after heating vs DMSO (PISA); higher = thermal stabilisation; K562 cells, 10 uM, 30 min; active = over 0.2 and 3.5 SD of the protein, either way, in both replicates (recomputed)", "method_in_brief": "(§1)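 Soluble protein was defined as the supernatant after 21,000xg for 90 min. It came from K562 cells at 2×10^6 cells/mL given 10 μM compound for 30 min, heated in aliquots for 3 min across 48°C-58°C, pooled, and extracted in PBS with 0.5% NP-40 at 4°C, and was quantified by TMTpro 16plex LC-MS/MS with equalised channel sums. Thermal stability against control samples, from duplicates, is reported as log2 fold change.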", "values": [
      {"target": "KDM3B (UniProt Q7LBC6)", "log2 fold change": 0.06},
      {"target": "MAP2K7 isoform 4 (UniProt O14733)", "log2 fold change": 0.022},
      {"target": "MIEF1 (UniProt L0R8F8)", "log2 fold change": -0.106},
      {"target": "MARCKSL1 (UniProt P49006)", "sequence (P49006 whole entry, looked up)": "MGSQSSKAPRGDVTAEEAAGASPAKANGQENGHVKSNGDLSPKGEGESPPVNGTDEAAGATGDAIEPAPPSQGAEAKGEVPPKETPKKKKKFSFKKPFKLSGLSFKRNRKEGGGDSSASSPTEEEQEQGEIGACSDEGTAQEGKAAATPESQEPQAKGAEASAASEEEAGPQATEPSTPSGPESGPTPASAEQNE", "log2 fold change": 0.021},
      {"target": "MEPCE (UniProt Q7L2J0)", "log2 fold change": 0.052},
      {"target": "MCUR1 (UniProt Q96AQ8)", "log2 fold change": 0.006},
      {"target": "MED1 (UniProt Q15648)", "log2 fold change": 0.076},
      {"target": "LNPEP (UniProt Q9UIQ6)", "sequence (Q9UIQ6 whole entry, looked up)": "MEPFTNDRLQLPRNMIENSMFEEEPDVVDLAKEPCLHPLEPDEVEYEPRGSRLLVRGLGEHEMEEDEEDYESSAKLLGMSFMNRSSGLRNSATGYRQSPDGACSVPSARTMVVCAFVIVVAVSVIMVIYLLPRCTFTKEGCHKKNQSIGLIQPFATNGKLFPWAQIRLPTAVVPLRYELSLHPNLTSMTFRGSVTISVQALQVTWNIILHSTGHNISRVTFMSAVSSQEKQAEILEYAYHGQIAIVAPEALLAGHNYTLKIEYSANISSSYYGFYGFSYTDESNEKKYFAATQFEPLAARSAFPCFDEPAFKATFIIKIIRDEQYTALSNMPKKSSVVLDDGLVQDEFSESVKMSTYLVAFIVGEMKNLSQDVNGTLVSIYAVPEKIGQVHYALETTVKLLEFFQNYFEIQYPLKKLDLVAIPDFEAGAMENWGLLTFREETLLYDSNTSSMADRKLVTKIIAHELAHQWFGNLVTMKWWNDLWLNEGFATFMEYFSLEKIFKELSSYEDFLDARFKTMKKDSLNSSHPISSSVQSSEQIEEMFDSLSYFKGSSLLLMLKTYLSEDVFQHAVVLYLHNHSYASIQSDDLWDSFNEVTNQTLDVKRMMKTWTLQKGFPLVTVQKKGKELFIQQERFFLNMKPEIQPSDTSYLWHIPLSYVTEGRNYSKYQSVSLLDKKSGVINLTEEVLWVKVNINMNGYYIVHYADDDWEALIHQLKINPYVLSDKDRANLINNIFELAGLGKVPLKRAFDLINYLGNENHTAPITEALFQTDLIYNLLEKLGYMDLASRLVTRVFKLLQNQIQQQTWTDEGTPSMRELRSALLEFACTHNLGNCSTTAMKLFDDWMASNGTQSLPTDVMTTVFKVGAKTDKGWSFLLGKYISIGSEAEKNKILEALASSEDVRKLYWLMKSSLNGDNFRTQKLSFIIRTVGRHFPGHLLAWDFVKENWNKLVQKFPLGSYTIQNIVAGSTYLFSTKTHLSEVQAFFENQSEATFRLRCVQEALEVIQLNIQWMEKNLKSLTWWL", "log2 fold change": -0.016},
      {"target": "IPO7 (UniProt O95373)", "log2 fold change": 0.067},
      {"target": "LMNB1 (UniProt P20700)", "sequence (P20700 whole entry, looked up)": "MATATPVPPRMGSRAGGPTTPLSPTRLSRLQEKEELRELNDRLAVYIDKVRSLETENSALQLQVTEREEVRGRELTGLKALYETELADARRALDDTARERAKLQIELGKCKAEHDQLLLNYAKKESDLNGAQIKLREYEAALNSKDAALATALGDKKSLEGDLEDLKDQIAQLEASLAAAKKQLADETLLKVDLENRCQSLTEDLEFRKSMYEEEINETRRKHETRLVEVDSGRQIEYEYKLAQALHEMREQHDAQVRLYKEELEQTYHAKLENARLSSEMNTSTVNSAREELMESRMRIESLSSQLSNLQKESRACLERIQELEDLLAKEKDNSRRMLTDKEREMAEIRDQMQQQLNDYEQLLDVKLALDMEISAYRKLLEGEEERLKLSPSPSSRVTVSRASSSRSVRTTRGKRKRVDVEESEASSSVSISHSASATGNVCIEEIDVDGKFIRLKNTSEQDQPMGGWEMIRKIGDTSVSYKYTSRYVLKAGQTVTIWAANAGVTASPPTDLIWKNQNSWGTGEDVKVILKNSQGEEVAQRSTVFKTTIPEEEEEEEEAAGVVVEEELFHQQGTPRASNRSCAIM", "log2 fold change": 0.023},
      {"target": "MAGEC2 (UniProt Q9UBF1)", "log2 fold change": 0.028},
      {"target": "KDELR2 (UniProt P33947)", "sequence (P33947 whole entry, looked up)": "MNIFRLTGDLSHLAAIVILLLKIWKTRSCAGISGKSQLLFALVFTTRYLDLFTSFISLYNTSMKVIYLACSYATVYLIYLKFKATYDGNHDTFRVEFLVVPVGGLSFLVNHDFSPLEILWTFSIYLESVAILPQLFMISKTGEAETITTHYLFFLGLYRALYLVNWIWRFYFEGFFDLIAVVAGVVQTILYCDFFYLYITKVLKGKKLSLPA", "log2 fold change": -0.089},
      {"target": "INTS7 (UniProt Q9NVH2)", "log2 fold change": 0.1},
      {"target": "LMBRD2 (UniProt Q68DH5)", "log2 fold change": -0.012},
      {"target": "INPP5B (UniProt P32019)", "log2 fold change": 0.002},
      {"target": "IRF2BPL (UniProt Q9H1B7)", "log2 fold change": -0.012},
      {"target": "KIF3A (UniProt Q9Y496)", "log2 fold change": -0.187},
      {"target": "LNPK (UniProt Q9C0E8)", "sequence (Q9C0E8 whole entry, looked up)": "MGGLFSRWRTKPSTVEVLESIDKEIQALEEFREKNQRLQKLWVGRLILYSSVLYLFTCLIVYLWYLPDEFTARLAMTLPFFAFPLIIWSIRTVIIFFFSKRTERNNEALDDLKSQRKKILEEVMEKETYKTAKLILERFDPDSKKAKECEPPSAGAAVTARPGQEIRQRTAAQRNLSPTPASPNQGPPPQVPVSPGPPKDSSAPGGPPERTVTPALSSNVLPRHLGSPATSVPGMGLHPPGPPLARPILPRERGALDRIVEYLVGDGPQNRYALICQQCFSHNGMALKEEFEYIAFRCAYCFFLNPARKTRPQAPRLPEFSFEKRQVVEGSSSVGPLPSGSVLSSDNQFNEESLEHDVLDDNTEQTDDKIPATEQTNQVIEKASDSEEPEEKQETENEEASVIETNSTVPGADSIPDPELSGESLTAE", "log2 fold change": -0.038},
      {"target": "LEO1 (UniProt Q8WVC0)", "log2 fold change": -0.013},
      {"target": "MCU (UniProt Q8NE86)", "log2 fold change": 0.014},
      {"target": "MAP1LC3B2 (UniProt A6NCE7)", "log2 fold change": 0.05},
      {"target": "MAST4 (UniProt O15021)", "log2 fold change": 0.073},
      {"target": "ILK (UniProt Q13418)", "sequence (Q13418 whole entry, looked up)": "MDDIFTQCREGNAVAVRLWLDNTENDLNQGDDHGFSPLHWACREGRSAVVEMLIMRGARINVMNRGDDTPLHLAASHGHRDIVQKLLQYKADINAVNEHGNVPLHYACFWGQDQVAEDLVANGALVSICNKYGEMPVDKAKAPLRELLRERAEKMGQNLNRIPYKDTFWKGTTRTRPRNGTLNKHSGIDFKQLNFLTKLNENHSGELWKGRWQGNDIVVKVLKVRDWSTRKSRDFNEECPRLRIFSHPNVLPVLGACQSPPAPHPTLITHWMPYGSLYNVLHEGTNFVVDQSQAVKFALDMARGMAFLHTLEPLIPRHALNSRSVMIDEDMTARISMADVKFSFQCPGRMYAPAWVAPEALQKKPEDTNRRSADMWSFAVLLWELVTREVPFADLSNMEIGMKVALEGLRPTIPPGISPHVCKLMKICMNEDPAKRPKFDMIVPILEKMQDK", "log2 fold change": 0.035},
      {"target": "LARP7 isoform 3 (UniProt Q4G0J3)", "log2 fold change": 0.051},
      {"target": "LDAH isoform 2 (UniProt Q9H6V9)", "sequence (Q9H6V9 whole entry, looked up)": "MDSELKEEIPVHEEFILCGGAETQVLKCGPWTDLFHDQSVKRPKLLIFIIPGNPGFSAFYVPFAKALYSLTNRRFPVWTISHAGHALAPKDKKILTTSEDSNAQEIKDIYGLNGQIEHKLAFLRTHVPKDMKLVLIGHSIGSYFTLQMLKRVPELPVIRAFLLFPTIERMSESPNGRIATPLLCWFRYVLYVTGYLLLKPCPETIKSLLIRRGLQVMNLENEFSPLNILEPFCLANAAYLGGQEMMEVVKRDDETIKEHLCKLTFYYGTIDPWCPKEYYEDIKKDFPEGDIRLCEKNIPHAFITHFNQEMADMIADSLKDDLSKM", "log2 fold change": 0.007},
      {"target": "MFN2 (UniProt O95140)", "sequence (O95140 whole entry, looked up)": "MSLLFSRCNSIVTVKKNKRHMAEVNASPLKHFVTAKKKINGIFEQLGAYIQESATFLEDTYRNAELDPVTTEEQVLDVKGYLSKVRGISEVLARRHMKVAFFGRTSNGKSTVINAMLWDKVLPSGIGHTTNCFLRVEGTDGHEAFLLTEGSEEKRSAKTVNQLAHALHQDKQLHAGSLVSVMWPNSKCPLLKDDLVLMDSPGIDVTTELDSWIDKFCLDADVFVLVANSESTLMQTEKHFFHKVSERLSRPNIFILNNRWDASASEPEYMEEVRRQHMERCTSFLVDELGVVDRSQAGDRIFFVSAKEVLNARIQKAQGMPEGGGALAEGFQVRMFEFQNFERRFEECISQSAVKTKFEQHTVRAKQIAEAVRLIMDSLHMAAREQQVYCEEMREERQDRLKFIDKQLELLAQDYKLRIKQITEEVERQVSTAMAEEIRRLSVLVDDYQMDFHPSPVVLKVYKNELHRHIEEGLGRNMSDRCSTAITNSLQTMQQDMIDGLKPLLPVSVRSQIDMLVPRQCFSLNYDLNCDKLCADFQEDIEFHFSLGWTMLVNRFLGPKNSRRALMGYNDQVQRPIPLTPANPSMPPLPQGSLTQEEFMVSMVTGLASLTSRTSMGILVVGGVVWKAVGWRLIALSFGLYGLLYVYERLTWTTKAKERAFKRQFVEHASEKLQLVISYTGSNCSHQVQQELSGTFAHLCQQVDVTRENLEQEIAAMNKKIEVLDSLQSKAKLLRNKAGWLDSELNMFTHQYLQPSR", "log2 fold change": 0.011},
      {"target": "MAGOHB (UniProt Q96A72)", "sequence (Q96A72 whole entry, looked up)": "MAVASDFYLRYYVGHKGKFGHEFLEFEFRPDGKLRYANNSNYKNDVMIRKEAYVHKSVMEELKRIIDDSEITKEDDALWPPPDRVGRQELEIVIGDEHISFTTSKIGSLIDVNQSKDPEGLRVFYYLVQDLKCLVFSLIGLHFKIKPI", "log2 fold change": 0.014},
      {"target": "LMNB2 (UniProt Q03252)", "log2 fold change": 0.024},
      {"target": "LTV1 (UniProt Q96GA3)", "log2 fold change": 0.06},
      {"target": "KLHL18 (UniProt O94889)", "log2 fold change": -0.123},
      {"target": "MFSD5 isoform 2 (UniProt Q6N075)", "log2 fold change": -0.124},
      {"target": "MEAK7 (UniProt Q6P9B6)", "sequence (Q6P9B6 whole entry, looked up)": "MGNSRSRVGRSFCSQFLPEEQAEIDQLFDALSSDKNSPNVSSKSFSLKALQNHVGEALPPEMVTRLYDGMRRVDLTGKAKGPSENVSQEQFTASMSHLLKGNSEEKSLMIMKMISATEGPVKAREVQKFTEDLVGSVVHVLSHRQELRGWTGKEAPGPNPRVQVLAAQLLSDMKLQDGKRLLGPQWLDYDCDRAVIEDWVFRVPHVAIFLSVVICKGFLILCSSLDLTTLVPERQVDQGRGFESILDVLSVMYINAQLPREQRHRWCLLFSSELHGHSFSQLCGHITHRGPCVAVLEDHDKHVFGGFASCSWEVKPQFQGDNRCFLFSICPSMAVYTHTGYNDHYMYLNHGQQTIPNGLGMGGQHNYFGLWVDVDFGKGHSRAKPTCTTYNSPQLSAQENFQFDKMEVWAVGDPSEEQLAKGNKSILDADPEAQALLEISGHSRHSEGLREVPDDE", "log2 fold change": 0.039},
      {"target": "MCCC2 (UniProt Q9HCC0)", "log2 fold change": -0.032},
      {"target": "ITIH4 (UniProt Q14624)", "log2 fold change": -0.248},
      {"target": "KNTC1 (UniProt P50748)", "log2 fold change": 0.022},
      {"target": "MFGE8 (UniProt Q08431)", "sequence (Q08431 whole entry, looked up)": "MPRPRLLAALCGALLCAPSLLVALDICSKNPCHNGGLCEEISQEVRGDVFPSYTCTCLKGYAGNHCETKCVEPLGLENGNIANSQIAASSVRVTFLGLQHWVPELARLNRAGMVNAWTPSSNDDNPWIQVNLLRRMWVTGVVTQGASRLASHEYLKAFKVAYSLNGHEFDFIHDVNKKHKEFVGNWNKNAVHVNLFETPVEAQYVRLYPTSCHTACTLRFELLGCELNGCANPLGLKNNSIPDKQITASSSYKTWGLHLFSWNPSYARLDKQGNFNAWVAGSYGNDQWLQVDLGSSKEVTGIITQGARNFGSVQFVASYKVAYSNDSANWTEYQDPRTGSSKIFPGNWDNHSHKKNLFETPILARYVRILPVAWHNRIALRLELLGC", "log2 fold change": -0.007},
      {"target": "KCT2 (UniProt Q8NC54)", "log2 fold change": -0.006},
      {"target": "MAPK9 (UniProt P45984)", "log2 fold change": 0.006},
      {"target": "LSS (UniProt P48449)", "log2 fold change": 0.074}
    ]},
    {"compound": "CC[C@H](C)[C@@H](C(=O)N[C@@H]([C@@H](C)O)C(=O)N[C@@H](CC(C)C)C(=O)[C@]1(CO1)C)NC(=O)[C@H]([C@@H](C)CC)N(C)C(=O)C [epoxomicin]", "test": "log2 fold change, soluble protein after heating vs DMSO (PISA); higher = thermal stabilisation; K562 cells, 10 uM, 30 min; active = over 0.2 and 3.5 SD of the protein, either way, in both replicates (recomputed)", "method_in_brief": "as §1", "values": [
      {"target": "KDM3B (UniProt Q7LBC6)", "log2 fold change": 0.061},
      {"target": "MAP2K7 isoform 4 (UniProt O14733)", "log2 fold change": 0.07},
      {"target": "MIEF1 (UniProt L0R8F8)", "log2 fold change": 0.022},
      {"target": "MARCKSL1 (UniProt P49006)", "log2 fold change": -0.055},
      {"target": "MEPCE (UniProt Q7L2J0)", "log2 fold change": -0.053},
      {"target": "MCUR1 (UniProt Q96AQ8)", "log2 fold change": 0.009},
      {"target": "MED1 (UniProt Q15648)", "log2 fold change": -0.051},
      {"target": "LNPEP (UniProt Q9UIQ6)", "log2 fold change": 0.014},
      {"target": "IPO7 (UniProt O95373)", "log2 fold change": -0.007},
      {"target": "LMNB1 (UniProt P20700)", "log2 fold change": 0.037},
      {"target": "MAGEC2 (UniProt Q9UBF1)", "log2 fold change": -0.062},
      {"target": "KDELR2 (UniProt P33947)", "log2 fold change": -0.02},
      {"target": "INTS7 (UniProt Q9NVH2)", "log2 fold change": -0.029},
      {"target": "LMBRD2 (UniProt Q68DH5)", "log2 fold change": 0.081},
      {"target": "INPP5B (UniProt P32019)", "log2 fold change": 0.007},
      {"target": "IRF2BPL (UniProt Q9H1B7)", "log2 fold change": 0.108},
      {"target": "KIF3A (UniProt Q9Y496)", "log2 fold change": 0.068},
      {"target": "LNPK (UniProt Q9C0E8)", "log2 fold change": -0.007},
      {"target": "LEO1 (UniProt Q8WVC0)", "log2 fold change": -0.001},
      {"target": "MCU (UniProt Q8NE86)", "log2 fold change": 0.075},
      {"target": "MAP1LC3B2 (UniProt A6NCE7)", "log2 fold change": 0},
      {"target": "MAST4 (UniProt O15021)", "log2 fold change": 0.048},
      {"target": "ILK (UniProt Q13418)", "log2 fold change": -0.04},
      {"target": "LARP7 isoform 3 (UniProt Q4G0J3)", "log2 fold change": -0.081},
      {"target": "LDAH isoform 2 (UniProt Q9H6V9)", "log2 fold change": -0.052},
      {"target": "MFN2 (UniProt O95140)", "log2 fold change": 0.047},
      {"target": "MAGOHB (UniProt Q96A72)", "log2 fold change": 0.007},
      {"target": "LMNB2 (UniProt Q03252)", "log2 fold change": 0.028},
      {"target": "LTV1 (UniProt Q96GA3)", "log2 fold change": -0.109},
      {"target": "KLHL18 (UniProt O94889)", "log2 fold change": "0.36 (active)"},
      {"target": "MFSD5 isoform 2 (UniProt Q6N075)", "log2 fold change": "0.427 (active)"},
      {"target": "MEAK7 (UniProt Q6P9B6)", "log2 fold change": 0.067},
      {"target": "MCCC2 (UniProt Q9HCC0)", "log2 fold change": -0.018},
      {"target": "ITIH4 (UniProt Q14624)", "log2 fold change": -0.318},
      {"target": "KNTC1 (UniProt P50748)", "log2 fold change": 0.016},
      {"target": "MFGE8 (UniProt Q08431)", "log2 fold change": -0.003},
      {"target": "KCT2 (UniProt Q8NC54)", "log2 fold change": -0.063},
      {"target": "MAPK9 (UniProt P45984)", "log2 fold change": -0.005},
      {"target": "LSS (UniProt P48449)", "log2 fold change": 0.129}
    ]}
  ]
}
